The panel holds about 83,000 compounds, 20% with a hit somewhere; the sample as a whole holds those more often.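 How to read the values: 0–100, growth inhibition (40 = 60% inhibited); 0, no net growth; -100 to 0, cell death (-40 = 40% of starting cells died; -100 = all dead).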 Unmarked numbers belong to inactive results. Active and inactive are the calls of the source. Rule for the calls: active = growth percent below 10; inactive = the rest.

Common to all, as to experiment: NCI-60 one-dose screen, 48 h (100 = growth as untreated, 0 = no growth, -100 = all killed)
What all share (details): 10 µM unless noted

The test system of assay [1] is NCI-H23 lung.
Assay [2] concerns NCI-H226 lung.
Assay [3] relates to NCI-H322M lung.
Assay [4] concerns HOP-62 NSCLC.
The subject of assay [5] is NCI-H460 lung.
Assay [6] relates to HOP-92 NSCLC.
Assay [7] relates to NCI-H522 lung.
Assay [8] relates to A549/ATCC NSCLC.
For assay [9], the system named is 786-0 renal.
Assay [10] deals with COLO 205 colon.
Assay [11] deals with DU-145 prostate.
For assay [12], the system named is K-562 leukemia.
The subject of assay [13] is MALME-3M melanoma.
Assay [14] relates to MDA-MB-231 breast.
In assay [15] the test system is RXF 393 renal.
For assay [16], the system named is SF-268 CNS.
Assay [17] has as its system SF-295 CNS.
The subject of assay [18] is SF-539 CNS.
Assay [19] has as its system UACC-257 melanoma.
Assay [20] concerns M14 melanoma.

With `CCOC(=O)Cn1c(=O)c2c3ccccc3n(C)c2n2nnc(-c3ccccc3)c12`, the growth is 84.8% in [1]; 76.9% in [2]; 120% in assay [3]; 106% in assay [4]; 101% in assay [5]; 41.1% in assay [6]. In addition, the growth was 86.1% in assay [7]; 159% in [8]; 98% in [9]; 116% in assay [10]; 91.8% in assay [11]; 32.8% in assay [12]. Besides, the growth in assay [13] was 93.5%; in assay [14] it was 79.7%; in assay [15], 119%; in assay [16] it was 91%; in assay [17] it was 115%; in assay [18] it was 91.1%. In addition, the growth in [19] is 109%; in [20] it was 88.1%.

Consider `CCOC(=O)c1cn2ncnc(Oc3ccc(NC(=O)NC4CC4)c(F)c3)c2c1C`, for which the growth in assay [1] is 90.4%; in [2] it was 78.6%; in assay [3], 105%; in assay [4], 95.2%; in [5] it was 99.1%; in [6] it was 132%. Also, the growth in assay [7] is 90.2%; in assay [8], 102%; in [9], 106%; in assay [10], 113%; in [11] it was 110%; in [12], 88.6%. Moreover, the growth is 107% in [13]; 99.3% in assay [14]; 97.2% in [15]; 95% in [16]; 98.5% in assay [17]; 85% in assay [18]. Further, the figures for the growth in assay [19] and in [20] were 107% and 109%, respectively.

Regarding `COc1cc2c(/C=C3\C(=O)Nc4ccccc43)c(C(=O)O)[nH]c2cc1C`, the growth in assay [1] is 82.5%; in [2], 89.2%; in assay [3] it was 105%; in assay [4] it was 92%; in assay [5] it was 105%; in assay [6], 63.8%. Moreover, the growth in assay [7] is 93.5%; in [8] it was 106%; in assay [9], 108%; in [10] it was 120%; in assay [11] it was 118%; in assay [12], 103%. Also, the growth in [13] was 99.5%; in assay [14], 87.9%; in assay [15], 107%; in [16] it was 96.6%; in assay [17], 101%; in assay [18] it was 101%. Moreover, the growth in assay [19] was 106%; in assay [20], 105%.

Regarding `N#CC(C#N)N=Nc1ccc(Cl)cc1Cl`, the growth in assay [1] is 86.2%; in [2] it was 97.7%; in [3] it was 107%; in [4] it was 80.7%; in [5], 105%; in assay [6], -26.5% (active). For the same molecule, the growth in assay [7] was 39.3%; in assay [8], 105%; in assay [9], 91.2%; in [10] it was 67.2%; in assay [11], 80.8%; in assay [12] it was 40.7%. In addition, the growth in assay [13] was 77.3%; in assay [14], 68.2%; in assay [15] it was 116%; in assay [16], 103%; in assay [17], 100%; in assay [18], 74.7%. The growth in assay [19] is 87.3%; in assay [20], 81.8%.

Consider `C=NNc1ccccc1`, for which the growth in [1] is 86.5%; in assay [2], 87.5%; in assay [3], 85.7%; in [4], 101%; in assay [5] it was 102%; in assay [6], 78.1%. The growth in assay [7] is 73.7%; in assay [8], 84.3%; in assay [9], 103%; in assay [10], 100%; in [11] it was 100%; in assay [12], 75.8%. Also, the growth was 126% in assay [13]; 66.8% in assay [14]; 105% in assay [15]; 92.3% in assay [16]; 100% in assay [17]; 101% in assay [18]. Moreover, the growth is 98.3% in assay [19] and 95.3% in assay [20].

As for `NC(=O)OCCn1cc(-c2nc(-c3c[nH]c4ncccc34)cs2)c2ccccc21`, the growth was 63.3% in [1]; 53% in [2]; 65.9% in assay [3]; 39.2% in [4]; 17.8% in assay [5]; 49.1% in [6]. Further, the growth in assay [7] was 5.49% (active); in [8], 36.9%; in assay [9], 42.9%; in assay [10], 4.32% (active); in assay [11], 64.9%; in assay [12], 11.8%. Besides, the growth in [13] was 62.4%; in assay [14] it was 49.7%; in [15], 46.3%; in assay [16], 50%; in assay [17] it was 25.5%; in [18], 33.8%. The growth was 60.5% in assay [19] and 11.8% in assay [20].

Regarding `O=C(c1ccc(Cl)cc1Cl)N1c2ccccc2Sc2ccccc21`, the growth in assay [1] is 73.5%; in [2], 68%; in assay [3], 85.2%; in assay [4] it was 64.7%; in assay [5] it was 18.3%; in assay [6], 71.5%. Moreover, the growth in assay [7] was 63.7%; in [8] it was 54.2%; in assay [9], 67%; in assay [10], 45%; in [11], 65.2%; in assay [12], -42.2% (active). The growth was 63.8% in [13]; 68.8% in assay [14]; 70% in assay [15]; 50% in [16]; 53.1% in assay [17]; 41.8% in assay [18]. The growth in assay [19] is 64.3%; in assay [20], 59.8%.

The values above are taken from PubChem BioAssay (NCI).
